KB-V1 MDR tox = kills drug-selected multidrug resistant KB-V1 cells | KB-V1 MDR cells viability, CellTiter-Glo, 72 h | Potency, µM (doses to about 46.1 µM), usual class: cytotoxic | 400,000 compounds, 3.4% hits | AID 1347076; note: % is set by controls: 0 for no effect and ±100 for the full control effect; nearly all actives have a fitted effect of over 60% in size
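KB-V1 cells (P-gp-expressing MDR subline of KB-3-1) in phenol-red-free DMEM with 10% FBS were exposed to library compounds over a concentration series for 72 h at 37 degrees C. Viability read by CellTiter-Glo luminescence; concentration-effect curves fitted after normalization.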
MCF10A rerep = DNA re-replication induction in MCF 10a cells; MCF 10A DNA re-replication, Hoechst nuclear intensity, 48 h; Potency, µM (top dose mostly 46.1 µM), for inactives: at the highest dose activity, positive = re-replication, actives largely listed as activators; 350,000 compounds, 2.9% hits; AID 624296; note: % of control where 0% means no effect; nearly all actives have a fitted effect of over 50% in size
KB-3-1 tox = KB-3-1 parental cell cytotoxicity; KB-3-1 viability, CellTiter-Glo ATP luminescence, 72 h; Potency, µM (series often up to 46.1 µM), usual class: cytotoxic; 400,000 compounds, 1.4% hits; AID 1347075; note: % is set by controls: 0 for no effect and ±100 for the full control effect; nearly all actives have a fitted effect of over 60% in size
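Parental KB-3-1 adenocarcinoma cells in phenol-red-free DMEM with 10% FBS were pin-treated with compounds at several concentrations, incubated 72 h at 37 °C, and viability read by CellTiter-Glo luminescence; concentration-effect curves were fitted after normalization.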
HT1080 IDH1KD tx = toxicity to HT-1080 IDH1 knockdown cells (counter line); HT-1080 IDH1 knockdown viability, ATP luminescence, 48 h; Potency, µM (series often up to 46.1 µM), inactives show top-dose activity, negative = toxicity, most hits filed as cytotoxic; 360,000 compounds, 2% hits; AID 686971;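 note: 0% = DMSO wells and -100% = cell-free medium wells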
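Knockdown cells (IDH1KD HT-1080) received compounds 2 h after plating at 750 cells/well and were kept 48 h at 37 °C in 5% FBS RPMI. A CellTiter-Glo luminescence read gave % activity for curve fitting.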
SW480 rerep = inducers of DNA re-replication in SW480 colon cancer cells; SW480 DNA re-replication, Hoechst DNA content imaging, 48 h; 340,000 compounds, 1.8% hits; Potency, µM (series often up to 46.1 µM), for inactives: at the top dose re-replication activation, actives largely listed as activators; note: % of control where 0% means no effect; nearly all actives have a fitted effect of over 55% in size
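Quantitative HTS format with DMSO vehicle controls; 48 hr drug incubation at 37 C, then 40 min Hoechst staining and scanning imager measurement at 405 nm excitation.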
HT1080-NT tox = kills 2HG-producing HT-1080-NT fibrosarcoma cells. HT-1080-NT fibrosarcoma viability, CellTiter-Glo ATP luminescence, 48 h. Potency, µM (titrated, usually from 46.1 µM), for the others: top-dose activity, negative = less viability, usual class: cytotoxic. 360,000 compounds, 1.6% hits;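 note: NT is the 2HG producing partner of a matched IDH1 knockdown line; 0% = DMSO-treated cells and -100% = media-only wells without cells; nearly all actives have a fitted effect of over 55% in size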
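Fibrosarcoma NT cells, 750 per well in 5% FBS RPMI, were exposed to compound for 48 hours. Viability: CellTiter-Glo luminescence.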
* marks the source's active call; other numbers are inactive results; [ ] = remark or other dose. Compounds with a hit are over-represented: about 7.9% of the library has one in this group of screens. Calls come from the whole dose curve; as a rule, active = well fitted curve in the direction sought with a large enough effect; inconclusive = small, poorly fitted or top-dose-only effect, or another doubt; inactive = no such curve, though single readings can be large; an effect the other way counts as inactive or inconclusive. Potency is the fitted concentration of half-maximal effect.

Results for CCOC(=O)N1CCN(c2nc3ccccc3n3cnnc23)CC1 ?
KB-V1 MDR tox: inactive; MCF10A rerep: -1%; KB-3-1 tox: inactive; HT1080 IDH1KD tx: 23%; SW480 rerep: 2%; HT1080-NT tox: 6%

What do the screens show for `O=C(NCc1cccc(Cl)c1)c1cc2c(s1)-c1ccccc1OC2`?
KB-V1 MDR tox: inactive; KB-3-1 tox: inconclusive

What do the screens show for `CCc1nnc(NC(=O)c2ccc(OC)c(S(=O)(=O)N3CCCC3)c2)s1`?
KB-V1 MDR tox: 21µM*; MCF10A rerep: 5%; KB-3-1 tox: inactive; HT1080 IDH1KD tx: -12%; SW480 rerep: -8%; HT1080-NT tox: 0%

Results for CCOC(=O)Cn1nnnc1C(C(C)C)N(Cc1cc2c(C)cc(C)cc2[nH]c1=O)C1CCCC1 (stereo not given) ?
KB-V1 MDR tox: inactive; MCF10A rerep: inconclusive; KB-3-1 tox: inactive; HT1080 IDH1KD tx: inconclusive; SW480 rerep: 4%; HT1080-NT tox: inconclusive

Results for CSc1ccc(NC(=O)N2CC=C(n3c(=O)[nH]c4ccccc43)CC2)cc1 ?
KB-V1 MDR tox: 16µM*; MCF10A rerep: inconclusive; KB-3-1 tox: 16µM*; HT1080 IDH1KD tx: inconclusive; SW480 rerep: inconclusive; HT1080-NT tox: -20%

What do the screens show for `COC(=O)C1=C(C#N)NC(C)=C(C(=O)OC(C)C)C1c1cccc([N+](=O)[O-])c1` (stereo not given)?
MCF10A rerep: 13%; SW480 rerep: 5%

How did CCN(C(=O)c1cccc(Br)c1)c1ccccc1 do in these assays?
KB-V1 MDR tox: inactive; MCF10A rerep: 2%; KB-3-1 tox: inactive; HT1080 IDH1KD tx: -2%; SW480 rerep: -2%; HT1080-NT tox: -7%

Results for C/C(=N\OCC(=O)Nn1c(C)nc2ccccc2c1=O)c1cccs1 ?
KB-V1 MDR tox: inactive; MCF10A rerep: 1%; KB-3-1 tox: inactive; HT1080 IDH1KD tx: -2%; SW480 rerep: 4%; HT1080-NT tox: -3%

How did COC(=O)c1ccc(COc2ccccc2/C=C(\C#N)C(=O)Nc2ccc(C)cc2)cc1 do in these assays?
KB-V1 MDR tox: inactive; MCF10A rerep: inconclusive; KB-3-1 tox: inactive; HT1080 IDH1KD tx: -26%; SW480 rerep: 16%; HT1080-NT tox: -7%

How did O=C(C1CCCN(c2ncnc3c2nc2n3CCCCC2)C1)N1CCN(c2ccc(F)cc2)CC1 (stereo not given) do in these assays?
KB-V1 MDR tox: inconclusive; MCF10A rerep: 21%; KB-3-1 tox: inconclusive; HT1080 IDH1KD tx: -11%; SW480 rerep: 9%; HT1080-NT tox: -21%

What do the screens show for `O=C(OCC(=O)N1CCOCC1)c1cccc(S(=O)(=O)Nc2ccc(F)cc2)c1`?
KB-V1 MDR tox: inactive; MCF10A rerep: -2%; KB-3-1 tox: inactive; HT1080 IDH1KD tx: 0%; SW480 rerep: -32%; HT1080-NT tox: -7%

Results for O=C(Cc1ccccc1)NC(Nc1ccccc1)C(Cl)(Cl)Cl (stereo not given) ?
KB-V1 MDR tox: inactive; MCF10A rerep: -1%; KB-3-1 tox: inactive; HT1080 IDH1KD tx: 0%; SW480 rerep: -3%; HT1080-NT tox: 2%

How did Cc1cccc(-c2nn(-c3ccccc3)cc2C(=O)N2CCN(C3CCS(=O)(=O)C3)CC2)c1 (stereo not given) do in these assays?
KB-V1 MDR tox: 16µM*; MCF10A rerep: 1%; KB-3-1 tox: inactive; HT1080 IDH1KD tx: 1%; SW480 rerep: 0%; HT1080-NT tox: -3%

What do the screens show for `COc1ccc(/C=C(/CC(=O)NCc2ccc(Cl)cc2)c2nc3ccccc3s2)cc1`?
KB-V1 MDR tox: 10µM*; MCF10A rerep: 2%; KB-3-1 tox: inactive; HT1080 IDH1KD tx: -9%; SW480 rerep: inconclusive; HT1080-NT tox: 7%

How did CCOCCCn1c(SCC(=O)N2CCOCC2)nc2ccccc2c1=O do in these assays?
KB-V1 MDR tox: inconclusive; MCF10A rerep: -15%; KB-3-1 tox: inactive; HT1080 IDH1KD tx: 2%; SW480 rerep: -13%; HT1080-NT tox: 5%

How did COc1ccc(S(=O)(=O)N2CCCCCC2)cc1NC(=O)CCNC(=O)c1ccc(Cl)cc1 do in these assays?
KB-V1 MDR tox: inactive; KB-3-1 tox: inactive; HT1080 IDH1KD tx: -4%; HT1080-NT tox: -18%

What do the screens show for `CN=C1N(C)C[C@@H]2[C@@H]3C(=O)N(Cc4ccccc4)C(=O)[C@@H]3[C@](Cc3ccccc3)(C(=O)OC)N12`?
KB-V1 MDR tox: inactive; MCF10A rerep: -4%; KB-3-1 tox: inactive; HT1080 IDH1KD tx: 8%; SW480 rerep: -13%; HT1080-NT tox: 14%

What do the screens show for `O=C(N1CCN(c2cccc(Cl)c2)CC1)C1(S(=O)(=O)c2ccc(Cl)cc2)CC1`?
KB-V1 MDR tox: inactive; MCF10A rerep: -2%; KB-3-1 tox: inactive; HT1080 IDH1KD tx: -4%; SW480 rerep: 1%; HT1080-NT tox: -14%

How did CC1(C)CC2(C)OC2C2(C1)N=NC(=Nc1ccccc1)O2 (stereo not given) do in these assays?
KB-V1 MDR tox: inactive; KB-3-1 tox: inconclusive; HT1080 IDH1KD tx: inconclusive; HT1080-NT tox: 9.2µM*

How did COC(=O)c1ccc(Cn2c(C)c(C(=O)NCc3ccc([N+](=O)[O-])cc3)sc2=O)o1 do in these assays?
KB-V1 MDR tox: inconclusive; KB-3-1 tox: inactive; HT1080 IDH1KD tx: -22%; HT1080-NT tox: 0%

Results for CCc1cccc2c(-c3csc(=NC)n3C)c[nH]c12 ?
KB-V1 MDR tox: inactive; MCF10A rerep: 1%; KB-3-1 tox: inactive; HT1080 IDH1KD tx: -18%; SW480 rerep: inconclusive; HT1080-NT tox: -28%

Results for COc1cccc(N/C(SCc2ccccc2Cl)=C(/C#N)C(=O)NCc2cccs2)c1 ?
KB-V1 MDR tox: 15µM*; MCF10A rerep: 23%; KB-3-1 tox: inactive; HT1080 IDH1KD tx: 11%; SW480 rerep: 8%; HT1080-NT tox: 5%

What do the screens show for `CCc1ccc2nc(N(CCCN(C)C)C(=O)c3ccc(S(=O)(=O)N4CCCc5ccccc54)cc3)sc2c1`?
KB-V1 MDR tox: 9.2µM*; MCF10A rerep: inconclusive; KB-3-1 tox: inconclusive; HT1080 IDH1KD tx: inconclusive; SW480 rerep: 29%; HT1080-NT tox: inconclusive

Results for COc1ccc(-n2c(=O)c3c4c(sc3n3cnnc23)CC(C)CC4)cc1 (stereo not given) ?
KB-V1 MDR tox: inactive; MCF10A rerep: 3%; KB-3-1 tox: inactive; HT1080 IDH1KD tx: -2%; SW480 rerep: 0%; HT1080-NT tox: 2%

Results for Cc1c(C(=O)NCC2COc3ccccc3O2)oc2ccc(S(=O)(=O)N3CCOCC3)cc12 (stereo not given) ?
KB-V1 MDR tox: 2.3µM*; MCF10A rerep: inconclusive; KB-3-1 tox: inconclusive; HT1080 IDH1KD tx: 9%; SW480 rerep: 0%; HT1080-NT tox: 10%

How did CCOC(=O)C1=CCN(S(=O)(=O)c2ccc(F)cc2)C1c1ccc(C)cc1 (stereo not given) do in these assays?
KB-V1 MDR tox: inactive; KB-3-1 tox: inactive; HT1080 IDH1KD tx: -1%; HT1080-NT tox: -1%

What do the screens show for `CCN[C@@H]1C[C@H](N)[C@H](O[C@H]2OC(CN)=CC[C@H]2N)[C@@H](O)[C@H]1O[C@H]1OC[C@@](C)(O)[C@@H](NC)[C@@H]1O`?
MCF10A rerep: -4%; SW480 rerep: -3%

Screening data deposited in PubChem BioAssay by National Center for Advancing Translational Sciences (NCATS).
